According to PubChem BioAssay (NCATS):
Results filed as inconclusive are left out. The source made the active and inactive calls. The call rests on the fitted dose curve; in most records, active means well fitted inhibition curve with a large enough effect; inconclusive means small, poorly fitted or top-dose-only effect; inactive means flat fitted curve, though single readings scatter.

These compounds were tested against Glutathione peroxidase 1 (Homo sapiens) (UniProt P07203) (assay: Primary qHTS Assay for Inhibitors of Recombinant Selenoprotein Glutathione Peroxidase 1 (GPX1) (AID 1845191; further: nearly all actives have a fitted effect of over 65% in size)). Conditions: recombinant GPX1, GR-coupled NADPH fluorescence, 15 min; series mostly up to 48.8 µM; activity, negative = inhibition: at the top concentration.
Source text: Assay Provider: Elias S.J. Arner MD PhD.
Department of Medical Biochemistry and Biophysics
Karolinska Institutet, Solna, Stockholm, Sweden
Selenoprotein glutathione peroxidases (GPX), like the ubiquitously expressed GPX1 and the ferroptosis modulator GPX4, enact their antioxidant activities by reducing hydroperoxides using glutathione. […] GPX1 and GPX4 inhibitors have thus shown promise as anti-cancer agents. Existing inhibitors are often promiscuous, or modulate GPX activity only indirectly, so novel direct inhibitors identified through screening against GPX1 and GPX4 could be valuable. Here, we developed optimized glutathione reductase (GR)-coupled GPX assays for the biochemical high-throughput screen (HTS) of almost 12,000 compounds with known mechanisms of action. Initial hits were triaged using a GR counter-screen, assessed for isoform specificity using a separate GPX2 assay, and were assessed for general selenocysteine-targeting activity using a thioredoxin reductase (TXNRD1) assay. With this suite of assays, we identified novel GPX1/GPX2- and GPX4-specific inhibitors and can here present a validated pipeline for future discovery research for selenoprotein-targeting agents.
SEQUENCE No. (e.g., 1, 2, 3, etc.); […] (e.g., Cells, Incubation, Reagent, etc.); VALUE; DESCRIPTION.
1; Reagent 1; 3 uL; GPx1 enzyme or no enzyme control in 1536-well, black, solid Greiner assay plate.
2; Compound; 25 nL; Kalypsis pin tool (Wako USA) equipped with a 1536-well pin head.
3; Incubation; 30 min; room temperature.
4; Reagent 2; 1 uL; 10 nM GPX1, 1 mM GSH, 0.5 mM CHP, 0.5 mM NADPH, 100 nM GR, 0.01% BSA substrate
5; Detection; Fluorescence; ViewLux microplate reader, excitation 340 nm and emission 450 nm.
6; Incubation; 15 min; room temperature.
7; Detection; Fluorescence; ViewLux microplate reader, excitation 340 nm and emission 450 nm.
NOTES (numbers refer to Sequence numbers above)
1. 3 uL of 16.66 nM GPX1 and 0.016% BSA in assay buffer (50 mM Tris-HCl, 2 mM EDTA (pH 7.5), 150 mM NaCl) was added to columns 3-48 of 1536-well assay plates using a BioRAPTR Flying Reagent Dispenser (Let's Go Robotics (LGR), Carlsbad, CA). A no-enzyme control (0.01% BSA in TES assay buffer) was added to columns 1-2.
2. 25 nL of test compounds and DMSO controls were added to each well with a pin tool (Kalypsys).
3. The assay plates were incubated for 30 minutes at room temperature.
4. 1 uL of master mix (500 nM glutathione reductase (GR), 5 mM reduced glutathione (GSH), 2.5 mM NADPH in assay buffer) was added. 1 uL of cumene hydroperoxide (CHP) ([2.5 mM] in 50% EtOH) was then added within 5 minutes to initiate the reaction. Final concentrations were: 10 nM GPX1, 1 mM GSH, 0.5 mM CHP, 0.5 mM NADPH, 100 nM GR, 0.01% BSA.
5. Initial fluorescence readout (t=0) at 340/450 nm was measured using a ViewLux multimodal detector (PerkinElmer, Waltham, MA).
7. Endpoint fluorescence readout (t=15) at 340/450 nm was measured 15 min after room temperature incubation.
Potency means the concentration at half of the fitted maximal effect.

Glutathione peroxidase 1 (Homo sapiens), sequence (P07203 whole entry, looked up): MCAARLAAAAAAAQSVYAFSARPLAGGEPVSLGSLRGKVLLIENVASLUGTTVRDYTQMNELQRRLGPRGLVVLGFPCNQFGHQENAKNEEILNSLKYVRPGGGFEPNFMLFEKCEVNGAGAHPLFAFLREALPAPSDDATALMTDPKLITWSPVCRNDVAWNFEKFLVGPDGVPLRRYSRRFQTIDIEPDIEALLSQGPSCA

Row | Structure (SMILES) | activity, negative = inhibition | outcome | Potency
1 | CN1CC[C@@]2(C)c3cc(OC(=O)Nc4ccccc4)ccc3N(C)[C@@H]12 | -14.4% (inactive) | – | –
2 | CCc1c(C(=O)C(N)=O)c2c(OCC(=O)OC)cccc2n1Cc1ccccc1 | – | inactive | –
3 | CC(N)[C@H](O)c1ccc(O)c(O)c1 (stereo not given in full) | – | inactive | –
4 | C[N+]1(C)CCN(c2ccccc2)CC1 | 2.32% (inactive) | – | –
5 | FC(F)OC(F)(F)C(F)Cl (stereo not given) | – | inactive | –
6 | CC(C)(C)c1cc(C=C(C#N)C#N)cc(C(C)(C)C)c1O | – | inactive | –
7 | C/C=C(\C)C(=O)O[C@H]1[C@H](OC(C)=O)[C@]2(CO)[C@H](O)[C@H](O)[C@]3(C)C(=CCC4[C@@]5(C)CC[C@H](O[C@@H]6O[C@H](C(=O)O)[C@@H](O)[C@H](O[C@@H]7OC[C@H](O)[C@H](O[C@@H]8OC[C@H](O)[C@H](O)[C@H]8O)[C@H]7O)[C@H]6O[C@@H]6O[C@H](CO)[C@@H](O)[C@H](O)[C@H]6O)C(C)(C)C5CC[C@]43C)[C@@H]2CC1(C)C (stereo not given in full) | – | inactive [at 9.52 µM] | –
8 | O=[N+]([O-])c1cc(I)c(O)c(I)c1 | -29.1% (inactive) | – | –
9 | C[C@]12CC[C@H](OS(=O)(=O)O)CC1=CC[C@@H]1[C@@H]2CC[C@]2(C)C(=O)CC[C@@H]12 | -19.6% (inactive) | – | –
10 | O=C1C[C@@H]2OCC=C3CN4CC[C@]56c7ccccc7N1[C@H]5[C@H]2[C@H]3C[C@H]46 | – | – | inactive
11 | COC(=O)C1(C)CCC(O)C2(C)c3cc(O)c(C(C)C)cc3C(O)C(OC(C)=O)C12 (stereo not given) | -14.9% [at 27.7 µM] (inactive) | – | –
12 | CC(N)Cc1c[nH]c2ccc(O)cc12 (stereo not given) | -11% (inactive) | – | –
13 | CC[C@H]1CN2CC[C@H]1C[C@@H]2[C@@H](O)c1ccnc2ccc(OC)cc12 | – | – | inactive
14 | CCC1NC(=O)C2C(Cl)C(Cl)CN2C(=O)C(C(C)O)NC(=O)CC(c2ccccc2)NC(=O)C(CO)NC1=O (stereo not given) | 2.7% [at 15.3 µM] (inactive) | – | –
15 | O=[N+]([O-])/C=C/c1ccc2c(c1)OCO2 | 0.281% (inactive) | – | –
16 | O=[N+]([O-])c1ccc2nc(N3CCNCC3)ccc2c1 | 4.21% (inactive) | – | –
17 | C=CCN1CCC23c4c5ccc(O)c4O[C@H]2C(=O)CC[C@@]3(O)C1C5 (stereo not given in full) | -12.5% (inactive) | – | –
18 | NCC(O)c1cccc(O)c1 (stereo not given) | -16.4% (inactive) | – | –
19 | CC(C)(C)c1cc(C(C)(C)C)c2c(c1)C(O)(C(F)(F)F)C(=O)O2 (stereo not given) | – | inactive | –
20 | CCN1C[C@]2(COC(=O)c3ccccc3N3C(=O)C[C@H](C)C3=O)CC[C@H](OC)[C@@]34[C@@H]5C[C@H]6[C@H](OC)[C@@H]5[C@](O)(C[C@@H]6OC)[C@](O)([C@@H](OC)[C@H]23)[C@@H]14 | 3% (inactive) | – | –

Row | Structure (SMILES) | activity, negative = inhibition | outcome | Potency
21 | Cc1c(Cl)cccc1S(=O)(=O)Nc1nc(CC(=O)N2CCN(C)CC2)cs1 | -3.02% (inactive) | – | –
22 | N#C/C(=C/c1ccc(O)c(O)c1)C(N)=S | – | – | 14.3 µM (active)
23 | C[C@]12CCC(=O)C=C1C=C[C@@H]1[C@@H]2CC[C@@]2(C)[C@H]1CC[C@@]2(O)CCC(=O)O | -11.2% (inactive) | – | –
24 | C=C1[C@@H]2CC[C@@]3(C)[C@H](c4ccoc4)OC(=O)C[C@]13O[C@H]1CC(=O)C(C)(C)[C@H](C(OC(C)=O)C(=O)OC)[C@]12C (stereo not given in full) | -22.6% [at 27.7 µM] (inactive) | – | –
25 | CCOC(=O)c1ncn2c1[C@@H]1CCCN1C(=O)c1cc(OC)ccc1-2 | – | inactive | –
26 | O=C1CC[C@@]2(O)C3Cc4ccc(O)c5c4C2(CCN3CC2CC2)[C@H]1O5 (stereo not given in full) | 1.32% (inactive) | – | –
27 | OC1(c2ccc(Cl)cc2)c2ccccc2C2=NCCN21 (stereo not given) | – | inactive | –
28 | O=[N+]([O-])C(Br)(CO)CO | 1.88% (inactive) | – | –
29 | O=C(NCNC(=O)NC1C(=O)NC(=O)N1CO)NC1C(=O)NC(=O)N1CO (stereo not given) | 0.174% (inactive) | – | –
30 | O=C(NC1CN2CCC1CC2)c1cc2ccoc2cn1 (stereo not given) | -22% (inactive) | – | –
31 | C[C@@](O)(COc1ccc(C#N)cc1)C(=O)Nc1ccc(C#N)c(C(F)(F)F)c1 | – | inactive | –
32 | CN(N=O)c1ccc(O)c(O)c1 | – | inactive | –
33 | CC(C)(C)c1o[nH]c(=O)c1CC(N)C(=O)O (stereo not given) | 0.442% (inactive) | – | –
34 | CCCN1CCc2cc(O)cc3c2[C@H]1Cc1ccc(O)c(O)c1-3 | – | inactive | –
35 | Cn1ncnc1COc1nn2c(-c3c(F)cccc3F)nnc2cc1C1CCC1 | -7.88% (inactive) | – | –
36 | O=C(C[C@@H]1NCCC[C@H]1O)Cn1cnc2cc(Br)c(Cl)cc2c1=O | -2.94% (inactive) | – | –
37 | C=C(CO)C(=O)O[C@H]1C/C(C)=C/CC/C(CO)=C/[C@H]2OC(=O)C(=C)[C@H]12 | 1.58% [at 27.7 µM] (inactive) | – | –
38 | CCCN(CCC)C1CCc2cccc(O)c2C1 (stereo not given) | -16.2% (inactive) | – | –
39 | COC(=O)C12C(=O)C(C)(O)C(=O)C1(C)C(C)=CC1C34CCC(OC3=O)C(C)(CO)C4CCC12C (stereo not given) | – | inactive [at 27.7 µM] | –
40 | CC(=O)NBr | -4.74% (inactive) | – | –
